PLCg1 inh – blocks human PLC-gamma1 enzyme activity; purified PLC-gamma1, fluorogenic substrate, fluorescence; 370,000 compounds, 0.84% hits; inhibition, % at 12.2 µM; AID 720700; P19174; in the data active = inhibition above about 9.5%
KLK7 zymogen act – activators of human kallikrein-7 zymogen. P49862. purified proKLK7, EDANS-DABCYL substrate fluorescence; 100% is mature enzyme control, 0% vehicle. activation, % at 7 µM. 370,000 compounds, 0.9% hits. AID 652039;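 active = activation above the mean of all tested compounds plus 3 SD, computed per campaign excluding outliers beyond control limits, cut at about 13% in these data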
PLCb3 inh – PLC-beta3 (human) inhibition, primary screen | inhibition, % at 12.2 µM | 370,000 compounds, 0.18% hits | Q01970 | Purified PLC-beta3, fluorogenic substrate, fluorescence; in the data active = inhibition above about 11%;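 also: 0% = median of compound wells on plate and 100% = full blocker control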
sPLA2-III inh – Inhibits HGIII-sPLA2 liposome hydrolysis, primary screen; 370,000 compounds, 0.56% hits; inhibition, % at 12.2 µM; QFRET BODIPY PC-A2 liposome hydrolysis, fluorescence; Q9NZ20;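 active = inhibition above mean plus 3 SD of compounds lying within the high and low control bounds, cut at about 19% in these data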;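 also: 0% = median of test compound wells and 100% = no enzyme DMSO wells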
ADAM10 inh – ADAM10 inhibition, QFRET primary screen | O14672 | recombinant ADAM10, EDANS/DABCYL FRET peptide cleavage, 3 h | inhibition, % at 7 µM | 370,000 compounds, 0.62% hits | AID 720582;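 active = inhibition above a per-campaign cutoff equal to the mean of compounds falling between control-based bounds plus 3 SD, cut at about 20% in these data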;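 also: 0% = DMSO wells while the 100% control is not disclosed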
Target sequence (O14672 214-748 limits assumed): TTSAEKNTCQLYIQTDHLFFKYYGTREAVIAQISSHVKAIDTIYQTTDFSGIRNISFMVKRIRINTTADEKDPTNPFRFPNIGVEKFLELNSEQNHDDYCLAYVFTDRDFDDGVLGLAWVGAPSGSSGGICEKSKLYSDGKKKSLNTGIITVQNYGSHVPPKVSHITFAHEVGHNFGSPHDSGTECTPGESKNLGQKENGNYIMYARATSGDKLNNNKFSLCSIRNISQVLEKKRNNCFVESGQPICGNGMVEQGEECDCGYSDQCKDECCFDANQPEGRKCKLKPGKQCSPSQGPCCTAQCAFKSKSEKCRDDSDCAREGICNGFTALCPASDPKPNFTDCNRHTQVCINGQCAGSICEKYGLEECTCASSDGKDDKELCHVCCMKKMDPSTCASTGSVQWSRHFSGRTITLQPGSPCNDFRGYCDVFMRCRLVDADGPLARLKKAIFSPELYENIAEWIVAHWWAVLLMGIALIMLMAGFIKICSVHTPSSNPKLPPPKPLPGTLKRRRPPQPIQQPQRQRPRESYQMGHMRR
ADAM17 inh – inhibits human ADAM17 | P78536 | recombinant ADAM17, EDANS/DABCYL FRET peptide cleavage | inhibition, % at 6.95 µM | 370,000 compounds, 0.83% hits;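 active = inhibition above the mean of compounds lying between control limits plus 3 SD, set per campaign, cut at about 8.5% in these data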;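 also: 0% = DMSO-only wells as the low control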
ADAM10 ctr – inhibits human ADAM10 in ADAM17 exosite counter-screen | 2,900 compounds, 47% hits | recombinant ADAM10, EDANS/DABCYL FRET peptide cleavage, 3 h | AID 743256 | inhibition, % at 6.95 µM | shares compounds with ADAM17 inh;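 active = mean inhibition over the triplicate runs exceeds the activity threshold set in the earlier primary screen, cut at about 20% in these data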;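 also: 0% = DMSO wells and 100% = marimastat wells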
ADAM17 confirm – confirmation of inhibitors of human ADAM17; shares compounds with ADAM17 inh; recombinant ADAM17, EDANS/DABCYL QFRET peptide cleavage; inhibition, % at 6.95 µM; 2,900 compounds, 65% hits; AID 743257;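 active = mean inhibition across replicates above the hit cutoff set in the primary screen, cut at about 8.5% in these data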;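 also: 0% = DMSO wells and 100% = marimastat wells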
* hit, by the source's call; i = inactive; . = no result given; ! = not active in a repeat. Rows were chosen to be rich in hits. Some 3.4% of all compounds tested hit in one or more screens of this group.

SMILES | PLCg1 inh | KLK7 zymogen act | PLCb3 inh | sPLA2-III inh | ADAM10 inh | ADAM17 inh | ADAM10 ctr | ADAM17 confirm
Cc1ccccc1NC(=S)/C(=C(\[O-])c1cc(C)n(Cc2ccccc2Cl)c1C)[n+]1ccccc1 | -17 | -1 | -26 | -2 | 14 | 12* | 24* | 9.4*
Cc1cc(=O)n2c(nc3ccccc32)[nH]1 | -98 | -103 | -135 | 1 | i | -192 | . | .
COC(=O)[C@]12C[C@H](CC(=O)N3CCCCC3)C(=O)N(Cc3ccc4c(c3)OCO4)C1=C[C@H](COCc1ccccc1)O[C@@H]2C | 1 | 0 | -4 | -6 | 0 | -4 | . | .
O=C(CCc1c[nH]c2ccccc12)Nc1ccc(Nc2cccnc2)cc1 | 2 | 1 | 4 | -37 | -3 | 0 | . | .
O=c1[nH]cc(S(=O)(=O)N2CCN(c3ccccc3F)CC2)c(=O)[nH]1 | 1 | 0 | 0 | 0 | -10 | -5 | . | .
CC(=O)Nc1ccc(NC(=O)C(C)OC(=O)C23CC4CC(CC(Cl)(C4)C2)C3)cc1 (stereo unspecified) | 5 | 1 | 3 | -14 | -4 | 9.9* | 6 | 6
O=C(Nc1nc(-c2ccc(Br)cc2)cs1)c1cccnc1 | -2 | 0 | -2 | 3 | -6 | -1 | . | .
C[C@@]12C(=O)Nc3ccccc3C(=O)N1[C@H]1c3cc(Br)ccc3OC[C@@H]1[C@@H]2c1ccccc1 | 1 | -1 | 2 | -1 | 19 | 8.6* | 20* | 11*
CCc1ccc(CCNC(=O)OCCCN2CCC3(CCC(c4ccccc4)CC3)C2=O)cc1 (stereo unspecified) | 0 | 1 | -10 | -31 | 12 | 9.4* | 36* | 15*
COc1cccc(C(CC2=CCCCC2)NC(=O)C(F)(F)F)c1 (stereo unspecified) | 2 | 0 | 0 | -5 | 4 | 0 | . | .
COc1ccc([N+](=O)[O-])cc1N(CC(=O)N1CCCC1)S(C)(=O)=O | 3 | 0 | 3 | -7 | -3 | -3 | . | .
CC(C)c1ccc(NS(=O)(=O)c2ccc(-n3cccn3)cc2)cc1 | 0 | 0 | 5 | -21 | 12 | 9.1* | 21* | 12*
O=C(Nc1ccccc1)N1CCN(Cc2ccc(Cl)cc2)CC1 | 4 | 0 | 3 | -3 | 10 | 0 | . | .
CN(C)CCCNc1oc(-c2ccccc2)nc1C#N | -423 | 13 | i | -1 | i | -180 | . | .
CCN(CC(=O)Nc1ccc(OC)cc1)C(=O)c1oc2c(Cl)cccc2c1C | 2 | 0 | -5 | 5 | -10 | -2 | . | .
CCCSc1nnc(-c2cccc(S(=O)(=O)N(C)C)c2)n1-c1cc(OC)ccc1OC | 2 | 0 | 2 | -6 | 0 | -7 | . | .
CCC1CCCCN1CCCNC(=O)C1CC(=O)N(CCc2ccccc2)C1 (stereo unspecified) | 7 | 0 | -1 | 5 | 6 | 2 | . | .
COc1ccc(S(=O)(=O)Nc2ccc3c(c2)CC(=O)N([C@@H](C)CO)C[C@@H](C)[C@@H](CN(C)Cc2ccccc2)O3)cc1 | 8 | 0 | 6 | -57 | 18 | 11* | 13 | 6
COc1ccc(/C=N/NC(N)=S)cc1OC(=O)c1ccccc1 | 3 | 0 | -6 | -5 | -1 | 9.1* | 10 | 8
CC(C)(C)c1ccc(OCCC(=O)OCC(=O)N2c3ccccc3NC(=O)C2(C)C)cc1 | -3 | 0 | -9 | -6 | 5 | 11* | 39* | 16*
O=C(Nc1cccnc1Oc1ccc(Cl)cc1)c1cccc2ccccc12 | 4 | 1 | -11 | 12 | 5 | -1 | . | .
COc1cc(C2NC(=O)NC(c3ccccc3)=C2C(C)=O)cc([N+](=O)[O-])c1O (stereo unspecified) | -2 | -1 | -4 | 0 | -3 | 0 | . | .
COc1ccc(NC(=O)c2cccc(N3C(=O)C4C5CCC(C5)C4C3=O)c2)cc1 (stereo unspecified) | 2 | 0 | 0 | -13 | 2 | 11* | 12 | 8
CCC1CCC2(CC1)NC(=O)N(CC(=O)c1c(C)[nH]c3ccccc13)C2=O (stereo unspecified) | 6 | 0 | 0 | -22 | 18 | 8.9* | 4 | 8
COc1ccc(C(O)c2nc(-c3cccc(F)c3)cs2)cc1 (stereo unspecified) | 3 | 1 | 1 | -25 | 18 | 9.9* | 2 | 2
SMILES | PLCg1 inh | KLK7 zymogen act | PLCb3 inh | sPLA2-III inh | ADAM10 inh | ADAM17 inh | ADAM10 ctr | ADAM17 confirm
CCCn1c(CCNc2nc(-c3cccc(Br)c3)cs2)nc2ccccc21 | 7 | 0 | 4 | -10 | 11 | 11* | 17 | 11*
O=C(NC(Nc1ncc(S(=O)(=O)c2ccc([N+](=O)[O-])cc2)s1)(C(F)(F)F)C(F)(F)F)c1ccc(Cl)cc1 | 7 | 0 | 3 | -38 | 7 | 12* | 41* | 17*
Cc1c(C)c(C)c(S(=O)(=O)NCCC(=O)N2CCN(Cc3ccc(C#N)cc3)CC2)c(C)c1C | 6 | 0 | -4 | -27 | -2 | 0 | . | .
CCOC(=O)c1ccc(-n2c(O)c(/C=N/NC(=O)C3COc4ccccc4O3)c3ccccc3c2=O)cc1 (stereo unspecified) | -175 | -4 | -182 | 15 | 5 | 10* | -31 | 5
COC(=O)C1=C(C)N(Cc2cccc(C(F)(F)F)c2)C(=NCc2ccccc2C(F)(F)F)NC1c1cccc(F)c1 (stereo unspecified) | 5 | -1 | 4 | -14 | 15 | 9.6* | 21* | 18*
COc1cccc(NC(=O)CC2S/C(=N\S(=O)(=O)c3ccccc3)N(c3ccccc3)C2=O)c1 (stereo unspecified) | 0 | 0 | -4 | -88 | 16 | 10* | 15 | 9.8*
COC(=O)[C@@]12CCCCN1[C@H](c1ccc(SC3CCCCC3)c(OC)c1)[C@@H]1C(=O)N(C)C(=O)[C@@H]12 | 4 | 0 | 3 | -20 | 15 | 10* | 29* | 17*
COC[C@@H]1CCCN1c1cccc2c1S(=O)(=O)N1CC[C@@H](C1)O2 | -3 | 0 | -6 | 1 | -2 | -1 | . | .
Cc1nn(-c2ccccc2)c2sc(C(=O)NC3CCCCCC3)cc12 | 0 | 0 | 0 | 16 | -12 | -3 | . | .
Cn1nc(-c2ccccc2)c(CSc2ccccc2)c1Cl | 9 | 0 | 7 | -6 | 7 | 9.3* | 13 | 9.3*
Cc1ccc(NC(=O)NNC(=O)c2cc3ccccc3cc2O)c(C)c1 | -87 | -2 | -152 | 16 | -3 | 0 | . | .
COc1c(S(=O)(=O)N2CCN(c3ccc(F)cc3)CC2)ccc(Cl)c1Cl | 1 | 1 | -1 | 8 | 16 | 9.7* | 22* | 14*
COc1ccccc1N(Cc1ccccc1)S(=O)(=O)c1cccc(C(=O)Nc2cc(C)ccn2)c1 | -2 | 0 | -13 | -20 | 17 | 9.0* | 13 | 8
